Laboratory results published in PubChem BioAssay (NCATS).
Results filed as inconclusive are left out. The source made the active and inactive calls. Calls come from the whole dose curve; as a rule, active = well fitted curve in the direction sought with a large enough effect; inconclusive = small, poorly fitted or top-dose-only effect, or another doubt; inactive = no such curve, though single readings can be large; an effect the other way counts as inactive or inconclusive.

Columns and labels:
CRL-7250 = normal cell line; experiment: Cytotoxic Profiling of Annotated Libraries Using Quantitative High-Throughput Screening (AID 1296008); conditions: Five cell lines viability, CellTiter-Glo ATP luminescence, 48-72 h; max response: hits give low values; note: nearly all actives have a fitted effect of over 60% in size; for max response: % is set by controls: 0 for no effect and ±100 for the full control effect
In short: (§1)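 Compounds were pin-transferred onto cells and incubated 48 or 72 hr at 37 degree Celsius, 95% humidity. CellTiter-Glo was added, plates sat 10 min at room temperature, then ATP-coupled luminescence was imaged as the viability read-out.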

HEK293 = experiment: as above; conditions: Five cell lines viability, CellTiter-Glo ATP luminescence, 48-72 h; max response: hits give low values
In short: as §1

HaCat [1] = experiment: as above; conditions: Five cell lines viability, CellTiter-Glo ATP luminescence, 48-72 h; max response: hits give low values
In short: as §1

KB-3-1 = experiment: as above; conditions: Five cell lines viability, CellTiter-Glo ATP luminescence, 48-72 h; max response: hits give low values
In short: as §1

NIH3T3 [2] = experiment: as above; conditions: Five cell lines viability, CellTiter-Glo ATP luminescence, 48-72 h; max response: hits give low values
In short: as §1

HACAT [3] = experiment: qHTS assay to identify novel small-molecules to repurpose for Merkel cell carcinoma treatment (AID 1296009); conditions: MCC and control cell lines, CellTiter-Glo viability, 72 h; at 44.8 µM (top of the series) unless noted; note: nearly all actives have a fitted effect of over 60% in size
In short: (§2)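 Luminescence from CellTiter-Glo, read 10 min after addition at room temperature, reported viability following a 72 hr, 37 degree celsius treatment with NPC or MIPE compounds in titration; values normalized to plate controls.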

NIH3T3 [4] = experiment: as above; conditions: MCC and control cell lines, CellTiter-Glo viability, 72 h; at 44.8 µM (top of the series) unless noted
In short: as §2

C33A = experiment: Primary qHTS to identify gynecologic anti-cancer compounds using libraries of approved drugs and bioactive compounds (AID 1345084); conditions: Gynecologic cancer cell panel viability, ATPlite luminescence, 48 h; series mostly up to 57.5 µM; note: % is set by controls: 0 for no effect and ±100 for the full control effect; nearly all actives have a fitted effect of over 55% in size
In short: (§3)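 48 h compound exposure at 37 C, 5% CO2; five-point qHTS. ATPlite luminescence readout of cell ATP.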

CAOV3 = experiment: as above; conditions: Gynecologic cancer cell panel viability, ATPlite luminescence, 48 h; series mostly up to 57.5 µM
In short: as §3

CASKI = experiment: as above; conditions: Gynecologic cancer cell panel viability, ATPlite luminescence, 48 h; series mostly up to 57.5 µM
In short: as §3

Es-2 = experiment: as above; conditions: Gynecologic cancer cell panel viability, ATPlite luminescence, 48 h; series mostly up to 57.5 µM
In short: as §3

HeLa = experiment: as above; conditions: Gynecologic cancer cell panel viability, ATPlite luminescence, 48 h; series mostly up to 57.5 µM
In short: as §3

Hek293T = experiment: as above; conditions: Gynecologic cancer cell panel viability, ATPlite luminescence, 48 h, control line for the selectivity index; series mostly up to 57.5 µM
In short: as §3

JEG-3 = experiment: as above; conditions: Gynecologic cancer cell panel viability, ATPlite luminescence, 48 h; series mostly up to 57.5 µM
In short: as §3

Cc1cn(-c2cc(NC(=O)c3ccc(C)c(Nc4nccc(-c5cnccn5)n4)c3)cc(C(F)(F)F)c2)cn1
inactive: max response (CRL-7250) -3.34% | max response (HEK293) -20.5% | outcome (HaCat [1]) | max response (KB-3-1) -2.9% | outcome (NIH3T3 [2]) | outcome (HACAT [3]) | outcome (NIH3T3 [4]) | Potency (C33A) | Potency (CAOV3) | outcome (CASKI) | Potency (Es-2) | Potency (HeLa) | Potency (Hek293T) | Potency (JEG-3)

C/C(=C\CCC(C)CCO)C(=O)OC[C@H]1O[C@@H](O[C@@H]2OC=C(C(=O)O)[C@H]3CC[C@](C)(O)[C@@H]23)C(O)[C@@H](O)C1O (stereo not given in full)
inactive: max response (CRL-7250) 3.02% | max response (HEK293) 4.12% | outcome (HaCat [1]) | outcome (KB-3-1) | outcome (NIH3T3 [2]) | outcome (HACAT [3]) inactive [at 17.4 µM] | outcome (NIH3T3 [4]) inactive [at 17.4 µM] | Potency (C33A) | Potency (CAOV3) | outcome (CASKI) | Potency (Es-2) | Potency (HeLa) | Potency (Hek293T) | Potency (JEG-3)

CSCC1OC(n2cnc3c(=O)[nH]cnc32)C(O)C1O (stereo not given)
inactive: max response (CRL-7250) -7.17% | max response (HEK293) -2.06% | outcome (HaCat [1]) | max response (KB-3-1) 2.69% | outcome (NIH3T3 [2]) | outcome (HACAT [3]) | outcome (NIH3T3 [4]) | Potency (C33A) | Potency (CAOV3) | outcome (CASKI) | Potency (Es-2) | Potency (HeLa) | Potency (Hek293T) | Potency (JEG-3)

O=C(O)C[C@H]1CCC(=O)[C@@H]1C/C=C\CCO
inactive: outcome (CRL-7250) | max response (HEK293) 0.813% | outcome (HaCat [1]) | max response (KB-3-1) 0.282% | outcome (NIH3T3 [2]) | outcome (HACAT [3]) | outcome (NIH3T3 [4]) | Potency (C33A) | Potency (CAOV3) | outcome (CASKI) | Potency (Es-2) | Potency (HeLa) | Potency (Hek293T) | Potency (JEG-3)

C=C1Cc2c(Cl)cc3[nH]c4c5c3c2[C@@]2(O)[C@@H]1C[C@@H]2C(C)(C)O[C@H]5C1CC[C@@]2(O)[C@@]35O[C@@H]3[C@H]3OC(C)(C)[C@H]3O[C@H]5CC[C@]2(C)[C@@]41C (stereo not given in full)
inactive: max response (CRL-7250) -4.78% | max response (HEK293) 0.456% | outcome (HaCat [1]) | max response (KB-3-1) 6.12% | outcome (NIH3T3 [2]) | outcome (HACAT [3]) inactive [at 17.4 µM] | outcome (NIH3T3 [4]) inactive [at 17.4 µM] | Potency (C33A) | Potency (CAOV3) | outcome (CASKI) | Potency (Es-2) | Potency (HeLa) | Potency (Hek293T) | Potency (JEG-3)

C=C1CC[C@@H]2C(C)(C)CCC[C@@]2(C)[C@@H]1CC/C(=C/C(=O)OC)COC(C)=O
inactive: max response (CRL-7250) -1.64% | max response (HEK293) -16.3% | outcome (HaCat [1]) | max response (KB-3-1) -9.17% | outcome (NIH3T3 [2]) | outcome (HACAT [3]) | outcome (NIH3T3 [4]) | Potency (C33A) | Potency (CAOV3) | outcome (CASKI) | Potency (Es-2) | Potency (HeLa) | Potency (Hek293T) | Potency (JEG-3)

O=C(O)/C=C/c1ccc2occc2c1O[C@@H]1O[C@H](CO)[C@@H](O)[C@H](O)[C@H]1O
inactive: max response (CRL-7250) -6.75% | max response (HEK293) 1.57% | outcome (HaCat [1]) | outcome (KB-3-1) | outcome (NIH3T3 [2]) | outcome (HACAT [3]) | outcome (NIH3T3 [4]) | Potency (C33A) | Potency (CAOV3) | outcome (CASKI) | Potency (Es-2) | Potency (HeLa) | Potency (Hek293T) | Potency (JEG-3)

COc1cc(C(=O)OCC2=CCC3C(C(=O)O)=COC(O[C@@H]4O[C@H](CO)[C@@H](O)[C@H](O)[C@H]4O)C23)ccc1O (stereo not given in full)
inactive: max response (CRL-7250) -2.16% | max response (HEK293) -8.64% | outcome (HaCat [1]) | outcome (KB-3-1) | outcome (NIH3T3 [2]) | outcome (HACAT [3]) inactive [at 17.4 µM] | outcome (NIH3T3 [4]) inactive [at 17.4 µM] | Potency (C33A) | Potency (CAOV3) | outcome (CASKI) | Potency (Es-2) | Potency (HeLa) | Potency (Hek293T) | Potency (JEG-3)

CN1CCN(C(=O)c2cc3cc(Cl)ccc3[nH]2)CC1
inactive: max response (CRL-7250) -2.46% | max response (HEK293) -8.86% | outcome (HaCat [1]) | max response (KB-3-1) -0.0663% | outcome (NIH3T3 [2]) | outcome (HACAT [3]) | outcome (NIH3T3 [4]) | Potency (C33A) | Potency (CAOV3) | outcome (CASKI) | Potency (Es-2) | Potency (HeLa) | Potency (Hek293T) | Potency (JEG-3)

OC[C@H]1O[C@@H](OCc2ccccc2)[C@H](O[C@@H]2OC[C@@H](O)[C@H](O)[C@H]2O)[C@@H](O)[C@@H]1O
inactive: outcome (CRL-7250) | max response (HEK293) 0.407% | outcome (HaCat [1]) | outcome (KB-3-1) | outcome (NIH3T3 [2]) | outcome (HACAT [3]) inactive [at 17.4 µM] | outcome (NIH3T3 [4]) inactive [at 17.4 µM] | Potency (C33A) | Potency (CAOV3) | outcome (CASKI) | Potency (Es-2) | Potency (HeLa) | Potency (Hek293T) | Potency (JEG-3)
